Measurements taken from PubChem BioAssay (NCI).
About 79,000 compounds went through this panel and 15% of them were active in at least one assay; those are over-represented in the sample as a whole. Active and inactive are the calls of the source. No stated cut-off is given here; in the data, active means growth inhibition above about 70%; inactive means the rest.

What was measured:
[1] = NCI Yeast Anticancer Drug Screen. Data for the rad52 strain (AID 147);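 further: 0% = growth of vehicle-treated control cultures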; settings: S. cerevisiae rad52 mutant growth inhibition, stronger effect = higher value
Procedure, shortened: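 Genetically altered yeast (DNA damage repair defect) treated with compound; inhibition calculated relative to vehicle.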

[2] = NCI Yeast Anticancer Drug Screen. Data for the wt1 strain (AID 149);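 further: 0% = growth of vehicle-treated wt1 cultures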; settings: S. cerevisiae wt1 strain (SPY 50644) growth inhibition, stronger effect = higher value
Procedure, shortened: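 wt1 yeast, compound-treated; % growth inhibition vs vehicle control.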

[3] = NCI Yeast Anticancer Drug Screen. Data for the rad50EPP+ strain (AID 151);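 further: 0% = growth of vehicle-treated control cultures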; settings: S. cerevisiae rad50 mutant strain, stronger effect = higher value
Procedure, shortened: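 Strain rad50EPP+; compound exposure; % growth inhibition vs vehicle.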

[4] = NCI Yeast Anticancer Drug Screen. Data for the mgt1 strain (AID 153); settings: S. cerevisiae mgt1 mutant growth inhibition, stronger effect = higher value
Procedure, shortened: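 Read-out: yeast growth inhibition vs vehicle control. Strain mgt1, drawn from a panel altered in DNA damage repair or cell cycle control.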

[5] = NCI Yeast Anticancer Drug Screen. Data for the rad50 strain (AID 155);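 further: 0% = growth of vehicle-only cultures of the same strain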; settings: S. cerevisiae rad50 strain growth inhibition, stronger effect = higher value
Procedure, shortened: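 Genetically altered yeast (DNA repair pathway); compound treatment; growth inhibition vs vehicle ctrl.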

[6] = NCI Yeast Anticancer Drug Screen. Data for the mec2-1 strain (AID 157); settings: S. cerevisiae mec2-1 strain, stronger effect = higher value
Procedure, shortened: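 Cells of the genetically defined mec2-1 yeast strain are incubated with test compound. Inhibition of growth is calculated against vehicle-treated controls.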

[7] = NCI Yeast Anticancer Drug Screen. Data for the rad14 strain (AID 159);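 further: 0% = growth of vehicle-treated control cultures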; settings: S. cerevisiae rad14 strain growth inhibition, stronger effect = higher value
Procedure, shortened: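 Test compounds were applied to a repair-deficient yeast strain. Its growth was then compared with that of cultures given vehicle alone, and inhibition was expressed relative to those controls.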

[8] = NCI Yeast Anticancer Drug Screen. Data for the sgs1 mgt1 strain (AID 161);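 further: 0% = growth of cultures given vehicle only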; settings: S. cerevisiae sgs1 mgt1 strain, stronger effect = higher value
Procedure, shortened: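 Inhibition of yeast growth, normalised to vehicle-treated controls, is reported for a strain bearing genetic alterations in DNA damage repair.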

[9] = NCI Yeast Anticancer Drug Screen. Data for the CLN2oe strain (AID 163);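 further: 0% = growth of vehicle-only control cultures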; settings: S. cerevisiae CLN2oe strain, stronger effect = higher value
Procedure, shortened: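 Strain altered in cell-cycle control, incubated with compound; growth compared to solvent-treated controls.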

[10] = NCI Yeast Anticancer Drug Screen. Data for the cln2 rad14 strain (AID 165);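 further: 0% = growth equal to vehicle treated cultures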; settings: S. cerevisiae cln2 rad14 strain, stronger effect = higher value
Procedure, shortened: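 The screen exposed genetically defined yeast (cln2 rad14) to test compounds and scored growth inhibition relative to vehicle-treated controls.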

[11] = NCI Yeast Anticancer Drug Screen. Data for the bub3 strain (AID 167); settings: S. cerevisiae bub3 mutant strain, stronger effect = higher value
Procedure, shortened: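 Yeast carrying a defined mutation is treated with each compound, and growth is compared with that of vehicle-exposed cells to give inhibition.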

[12] = NCI Yeast Anticancer Drug Screen. Data for the wt2 strain (AID 169);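 further: 0% = growth of vehicle-treated yeast cultures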; settings: S. cerevisiae wt2 strain growth inhibition, stronger effect = higher value
Procedure, shortened: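 Steps: yeast strain treated with compound; growth recorded; inhibition calculated relative to cultures given vehicle alone.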

[13] = NCI Yeast Anticancer Drug Screen. Data for the mlh1 strain (AID 171);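 further: 0% = growth of vehicle-treated control cultures of the same strain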; settings: S. cerevisiae mlh1 strain growth inhibition, stronger effect = higher value
Procedure, shortened: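 Yeast screen: mutant strain plus compound, growth scored against vehicle control wells.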

[14] = NCI Yeast Anticancer Drug Screen. Data for the sgs1 strain (AID 173);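 further: 0% = growth of vehicle-only control cultures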; settings: S. cerevisiae sgs1 mutant, stronger effect = higher value
Procedure, shortened: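 Inhibition of yeast growth served as the measure. The mutant strain was treated with each compound, and growth was normalised to cultures receiving vehicle alone.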

[15] = NCI Yeast Anticancer Drug Screen. Data for the mlh1 rad18 strain (AID 175); settings: S. cerevisiae mlh1 rad18 strain growth inhibition, stronger effect = higher value
Procedure, shortened: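 Compound-treated yeast growth, normalised to vehicle controls. Strain bears defined DNA repair mutations.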

[16] = NCI Yeast Anticancer Drug Screen. Data for the rad18 strain (AID 177); settings: S. cerevisiae rad18 mutant growth inhibition, stronger effect = higher value
Procedure, shortened: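 Inhibition values reflect reduced yeast growth compared with vehicle-treated controls, using a strain engineered with a DNA damage repair defect.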

[17] = at 5.0 µM (retest, dose inferred, filed as 0.5)
[18] = at 50.0 µM (retest, dose inferred, filed as 5.0)

Measured: growth inhibition

O=C1C=CC(=C(c2ccccc2)c2ccccc2)c2ccccc21
active: [5]; [18] 91% | [6]; [18] 89% | [8]; [18] 93% | [10]; [18] 86% | [11]; [18] 92% | [15]; [18] 92%
inactive: [1]; at 1.2 µM 6% | [1]; at 3.7 µM 3% | [1]; at 11.0 µM -4% | [1]; at 33.0 µM 4% | [1]; at 100.0 µM 0% | [2]; at 1.2 µM 0% | [2]; at 3.7 µM 1% | [2]; at 11.0 µM 1% | [2]; at 33.0 µM 2% | [2]; at 100.0 µM 4% | [3]; at 1.2 µM 9% | [3]; at 3.7 µM 7% | [3]; at 11.0 µM 2% | [3]; at 33.0 µM 15% | [3]; at 100.0 µM 8% | [4]; at 1.2 µM 0% | [4]; at 3.7 µM 0% | [4]; at 11.0 µM -1% | [4]; at 33.0 µM -1% | [4]; at 100.0 µM 2% | [5]; at 1.2 µM 7% | [5]; at 3.7 µM 7% | [5]; [17] 25% | [5]; at 11.0 µM -1% | [5]; at 33.0 µM 8% | [5]; at 50.0 µM -6.5% | [5]; at 100.0 µM 10% | [6]; at 1.2 µM 0% | [6]; at 3.7 µM -1% | [6]; [17] -1% | [6]; at 11.0 µM 1% | [6]; at 33.0 µM -1% | [6]; at 50.0 µM 15.1% | [6]; at 100.0 µM 2% | [7]; at 1.2 µM 5% | [7]; at 3.7 µM 2% | [7]; at 11.0 µM -2% | [7]; at 33.0 µM 1% | [7]; at 100.0 µM -2% | [8]; [17] 43% | [8]; at 50.0 µM 6.15% | [9]; at 1.2 µM -1% | [9]; at 3.7 µM -3% | [9]; at 11.0 µM -9% | [9]; at 33.0 µM -8% | [9]; at 100.0 µM -9% | [10]; [17] 25% | [10]; at 50.0 µM -44.3% | [11]; at 1.2 µM 0% | [11]; at 3.7 µM 1% | [11]; [17] 53% | [11]; at 11.0 µM 3% | [11]; at 33.0 µM 9% | [11]; at 50.0 µM 25.1% | [11]; at 100.0 µM 21% | [12]; at 1.2 µM -6% | [12]; at 3.7 µM -4% | [12]; at 11.0 µM 0% | [12]; at 33.0 µM -4% | [12]; at 100.0 µM -3% | [13]; at 1.2 µM 2% | [13]; at 3.7 µM 0% | [13]; at 11.0 µM -3% | [13]; at 33.0 µM 1% | [13]; at 100.0 µM 0% | [14]; at 1.2 µM -11% | [14]; at 3.7 µM -25% | [14]; at 11.0 µM -10% | [14]; at 33.0 µM 10% | [14]; at 100.0 µM 18% | [15]; [17] 69% | [15]; at 50.0 µM 13.2% | [16]; at 1.2 µM 6% | [16]; at 3.7 µM 4% | [16]; at 11.0 µM 1% | [16]; at 33.0 µM 4% | [16]; at 100.0 µM 2%

C[C@H](CCC(=O)NN)[C@H]1CC[C@H]2[C@@H]3CC[C@@H]4C[C@H](O)CC[C@]4(C)[C@H]3CC[C@]12C
inactive: [1]; at 1.2 µM -2% | [1]; at 3.7 µM 0% | [1]; at 11.0 µM 0% | [1]; at 33.0 µM 6% | [1]; at 100.0 µM 10% | [2]; at 1.2 µM 1% | [2]; at 3.7 µM 0% | [2]; at 11.0 µM 0% | [2]; at 33.0 µM 0% | [2]; at 100.0 µM 3% | [3]; at 1.2 µM 0% | [3]; at 3.7 µM 4% | [3]; at 11.0 µM 4% | [3]; at 33.0 µM 6% | [3]; at 100.0 µM 18% | [4]; at 1.2 µM 0% | [4]; at 3.7 µM -1% | [4]; at 11.0 µM 1% | [4]; at 33.0 µM -1% | [4]; at 100.0 µM 2% | [5]; at 1.2 µM 1% | [5]; at 3.7 µM 1% | [5]; [17] 12% | [5]; at 11.0 µM 9% | [5]; at 33.0 µM -1% | [5]; [18] 45% | [5]; at 50.0 µM 60% | [5]; at 100.0 µM 5% | [6]; at 1.2 µM 3% | [6]; at 3.7 µM 3% | [6]; [17] 0% | [6]; at 11.0 µM 3% | [6]; at 33.0 µM 5% | [6]; [18] 7% | [6]; at 50.0 µM 40.2% | [6]; at 100.0 µM 17% | [7]; at 1.2 µM 0% | [7]; at 3.7 µM -3% | [7]; at 11.0 µM 0% | [7]; at 33.0 µM -5% | [7]; at 100.0 µM 12% | [8]; [17] 3% | [8]; [18] 51% | [8]; at 50.0 µM 35.3% | [9]; at 1.2 µM -4% | [9]; at 3.7 µM 2% | [9]; at 11.0 µM 5% | [9]; at 33.0 µM 2% | [9]; at 100.0 µM 16% | [10]; [17] -4% | [10]; [18] 54% | [10]; at 50.0 µM 54.4% | [11]; at 1.2 µM -3% | [11]; at 3.7 µM 1% | [11]; [17] -18% | [11]; at 11.0 µM 8% | [11]; at 33.0 µM 1% | [11]; at 100.0 µM -3% | [12]; at 1.2 µM -2% | [12]; at 3.7 µM -2% | [12]; at 11.0 µM -2% | [12]; at 33.0 µM -1% | [12]; at 100.0 µM 2% | [13]; at 1.2 µM 3% | [13]; at 3.7 µM 2% | [13]; at 11.0 µM 2% | [13]; at 33.0 µM -14% | [13]; at 100.0 µM 4% | [14]; at 1.2 µM 2% | [14]; at 3.7 µM 3% | [14]; at 11.0 µM 4% | [14]; at 33.0 µM 4% | [14]; at 100.0 µM 6% | [15]; [17] 21% | [15]; [18] 44% | [16]; at 1.2 µM -5% | [16]; at 3.7 µM -4% | [16]; at 11.0 µM 5% | [16]; at 33.0 µM 0% | [16]; at 100.0 µM 3%
active: [11]; [18] 73% | [11]; at 50.0 µM 89.2% | [15]; at 50.0 µM 92.2%
